Consider 59 molecules from PubChem BioAssay AID2665 (Vanderbilt High Throughput Screening Facility, 2010).

Assay [1] addresses Muscarinic acetylcholine receptor M1 (Rattus norvegicus) (UniProt P08482). As to the kind of experiment: M5 positive allosteric modulators, analog testing, SAR follow-up, CHO cells, calcium, ACh EC10, single 30 µM (AID 2665).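 Also: 100% = response to a maximal acetylcholine concentration.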 The note with it: rat M1 potentiation, CHO calcium; at 30 µM; stronger effect = higher value.
Assay [2] has as its target Muscarinic acetylcholine receptor M5 (Homo sapiens) (UniProt P08912). Described as above. The note with it: CHO hM5 calcium flux, ACh EC10 potentiation; at 30 µM; stronger effect = higher value.

Calls of active or inactive are those of the source. No rule for the calls is given here.

Chain of Muscarinic acetylcholine receptor M5 (Homo sapiens) (P08912 whole entry, looked up): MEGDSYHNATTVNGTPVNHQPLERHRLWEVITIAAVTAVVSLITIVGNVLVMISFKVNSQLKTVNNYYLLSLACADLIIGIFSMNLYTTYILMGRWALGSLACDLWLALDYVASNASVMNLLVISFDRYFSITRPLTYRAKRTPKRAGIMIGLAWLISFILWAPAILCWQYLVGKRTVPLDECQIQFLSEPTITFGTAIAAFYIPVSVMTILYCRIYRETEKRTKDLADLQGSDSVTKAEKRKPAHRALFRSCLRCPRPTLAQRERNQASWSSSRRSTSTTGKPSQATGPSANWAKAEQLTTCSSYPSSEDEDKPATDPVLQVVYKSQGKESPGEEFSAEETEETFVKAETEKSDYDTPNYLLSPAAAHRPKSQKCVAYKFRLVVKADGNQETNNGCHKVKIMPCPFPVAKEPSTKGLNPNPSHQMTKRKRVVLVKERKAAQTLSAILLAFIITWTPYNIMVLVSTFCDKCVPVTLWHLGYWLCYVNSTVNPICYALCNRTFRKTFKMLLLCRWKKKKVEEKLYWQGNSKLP

As for `O=C1C(=O)N(Cc2ccc(OC(F)(F)F)cc2)c2ccc(Cl)cc21`, the % ACh max response in assay [1] was 31.3%; in assay [2] it was 47.1% (active).

On to `O=C1C(=O)N(Cc2ccccc2Cl)c2ccccc21`, for which the % ACh max response in assay [1] was 43.4%; in assay [2], 42% (active).

Turning to `O=C1C(=O)N(Cc2ccccc2C(F)(F)F)c2ccc(F)cc21`, the % ACh max response in assay [1] was 47.8%; in assay [2], 36.1% (active).

Take `O=C1C(=O)N(Cc2ccc(F)cc2F)c2ccc(F)cc21`: the % ACh max response in assay [1] is 47.3%; in assay [2] it was 60.3% (active).

Consider `O=C1C(=O)N(Cc2ccccc2C(F)(F)F)c2ccc(OC(F)(F)F)cc21`, for which the % ACh max response in assay [1] was 22.6%; in assay [2], 56.5% (active).

Take `Cc1ccc2c(c1)C(=O)C(=O)N2Cc1ccc(OC(F)(F)F)cc1`: the % ACh max response in assay [1] was 13.8%; in assay [2], 18.9% (inactive).

`O=C1C(=O)N(Cc2ccc(OC(F)(F)F)cc2)c2ccc(F)cc21`: the results for the % ACh max response in assay [1] and in assay [2] were 59.8% and 58.4% (active), respectively.

On to `Cc1cccc2c1N(Cc1c(F)cccc1F)C(=O)C2=O`, for which the % ACh max response in assay [1] is 17.3%; in assay [2] it was 14.4% (inactive).

On to `Cc1ccc2c(c1)C(=O)C(=O)N2Cc1ccccc1C`, for which the values for the % ACh max response in assay [1] and in assay [2] were 20.2% and 29.9% (inactive), respectively.

As for `Cc1cccc2c1N(Cc1ccccc1F)C(=O)C2=O`, the values for the % ACh max response in assay [1] and in assay [2] were 24.9% and 24.6% (inactive), respectively.

In the case of `COc1cccc(CN2C(=O)C(=O)c3cccc(Cl)c32)c1`, the % ACh max response was 46.9% in assay [1] and 38.7% (active) in assay [2].

On to `COc1ccc(-c2ccc(CN3C(=O)C(=O)c4ccccc43)cc2)cc1`, for which the % ACh max response is 20.1% in assay [1] and 30.8% (inactive) in assay [2].

Take `O=C1C(=O)N(Cc2ccc(OC(F)(F)F)cc2)c2ccc(OC(F)(F)F)cc21`: the % ACh max response in assay [1] is 13.8%; in assay [2], 58.9% (active).

For the molecule `O=C1C(=O)N(Cc2ccc(OC(F)(F)F)cc2)c2c(F)cccc21`, the % ACh max response in assay [1] was 51.8%; in assay [2] it was 57.7% (active).

With `O=C1C(=O)N(Cc2ccc(Br)cc2F)c2c(F)cccc21`, the % ACh max response in assay [1] was 39.2%; in assay [2], 46.3% (active).

Consider `O=C1C(=O)N(Cc2ccc(Br)cc2F)c2ccc(OC(F)(F)F)cc21`, for which the figures for the % ACh max response in assay [1] and in assay [2] were 11.6% and 36.4% (inactive), respectively.

As for `O=C1C(=O)N(Cc2c(F)cccc2F)c2ccc(OC(F)(F)F)cc21`, the % ACh max response in assay [1] was 13.6%; in assay [2] it was 29.8% (inactive).

As to `Cc1ccc2c(c1)C(=O)C(=O)N2Cc1ccc(Br)cc1F`, the % ACh max response in assay [1] was 22.3%; in assay [2] it was 27.8% (inactive).

Take `O=C1C(=O)N(Cc2ccc(Br)cc2F)c2ccccc21`: the % ACh max response in assay [1] was 49.2%; in assay [2] it was 48.5% (active).

In the case of `O=C1C(=O)N(Cc2ccc(OC(F)(F)F)cc2)c2c(Cl)cccc21`, the results for the % ACh max response in assay [1] and in assay [2] were 43.6% and 72.3% (active), respectively.

On to `Cc1ccc2c(c1)C(=O)C(=O)N2Cc1ccccc1Cl`, for which the % ACh max response is 16.8% in assay [1] and 24.3% (inactive) in assay [2].

As for `COc1cccc(CN2C(=O)C(=O)c3c(Cl)ccc(Cl)c32)c1`, the % ACh max response in assay [1] was 13.3%; in assay [2], 35.1% (inactive).

For the molecule `O=C1C(=O)N(Cc2ccc(F)cc2F)c2c(F)cccc21`, the % ACh max response in assay [1] is 64.4%; in assay [2] it was 68.9% (active).

With `Cc1cccc2c1N(Cc1ccc(F)cc1F)C(=O)C2=O`, the results for the % ACh max response in assay [1] and in assay [2] were 32.6% and 33.8% (inactive), respectively.

On to `O=C1C(=O)N(Cc2ccccc2C(F)(F)F)c2c(Cl)cccc21`, for which the figures for the % ACh max response in assay [1] and in assay [2] were 31.1% and 14% (inactive), respectively.

Turning to `O=C1C(=O)N(Cc2ccccc2C(F)(F)F)c2c(F)cccc21`, the results for the % ACh max response in assay [1] and in assay [2] were 41.3% and 30.9% (active), respectively.

`Cc1ccccc1CN1C(=O)C(=O)c2cccc(F)c21`: the % ACh max response in assay [1] is 30.2%; in assay [2], 27.5% (inactive).

For the molecule `O=C1C(=O)N(Cc2ccccc2F)c2ccc(F)cc21`, the % ACh max response in assay [1] was 40.1%; in assay [2], 46.2% (active).

As for `O=C1C(=O)N(Cc2ccc(F)cc2F)c2ccc(Cl)cc21`, the results for the % ACh max response in assay [1] and in assay [2] were 32.4% and 44.9% (active), respectively.

Regarding `O=C1C(=O)N(Cc2ccc(OC(F)(F)F)cc2)c2ccccc21`, the % ACh max response in assay [1] was 54.7%; in assay [2], 60.5% (active).

`Cc1ccc2c(c1)C(=O)C(=O)N2Cc1ccccc1C(F)(F)F`: the % ACh max response in assay [1] was 17.8%; in assay [2], 30.6% (inactive).

On to `COc1ccc(CN2C(=O)C(=O)c3cccc(Cl)c32)cc1`, for which the % ACh max response in assay [1] was 49.4%; in assay [2], 30.3% (active).

Turning to `O=C1C(=O)N(Cc2ccccc2F)c2ccc(OC(F)(F)F)cc21`, the % ACh max response in assay [1] was 11.3%; in assay [2], 51.8% (active).

On to `O=C1C(=O)N(Cc2ccc(Br)cc2F)c2ccc(Cl)cc21`, for which the % ACh max response was 29.9% in assay [1] and 30.4% (inactive) in assay [2].

As for `O=C1C(=O)N(Cc2ccc(-c3ccc(Cl)c(Cl)c3)cc2)c2ccccc21`, the % ACh max response was 35.3% in assay [1] and 56.3% (active) in assay [2].

Take `O=C1C(=O)N(Cc2ccc(Br)cc2)c2ccc(OC(F)(F)F)cc21`: the % ACh max response was 13.2% in assay [1] and 47.6% (active) in assay [2].

For the molecule `COc1ccccc1-c1ccc(CN2C(=O)C(=O)c3ccccc32)cc1`, the % ACh max response in assay [1] was 47.6%; in assay [2], 58.1% (active).

`O=C1C(=O)N(Cc2ccc(-c3ccc(F)nc3)cc2)c2ccccc21`: the % ACh max response in assay [1] is 41%; in assay [2] it was 46% (active).

Consider `O=C1C(=O)N(CCc2ccc(Br)cc2)c2ccccc21`, for which the % ACh max response was 52.4% in assay [1] and 65% (active) in assay [2].

Regarding `O=C1C(=O)N(Cc2ccc(C(F)(F)F)cc2)c2c(F)cccc21`, the % ACh max response is 60.9% in assay [1] and 71.1% (active) in assay [2].

As to `Cc1ccccc1CN1C(=O)C(=O)c2c(Cl)ccc(Cl)c21`, the % ACh max response was 13.7% in assay [1] and 16.4% (inactive) in assay [2].

Regarding `O=C1C(=O)N(Cc2ccc(OC(F)(F)F)cc2)c2c(Cl)ccc(Cl)c21`, the % ACh max response in assay [1] is 16%; in assay [2] it was 23.2% (inactive).

On to `Cc1ccccc1CN1C(=O)C(=O)c2cc(F)ccc21`, for which the % ACh max response was 37.7% in assay [1] and 40.8% (active) in assay [2].

On to `O=C1C(=O)N(Cc2ccccc2C(F)(F)F)c2ccc(Cl)cc21`, for which the % ACh max response in assay [1] is 29.6%; in assay [2], 48.4% (active).

With `COc1ccc(CN2C(=O)C(=O)c3cc(F)ccc32)cc1`, the values for the % ACh max response in assay [1] and in assay [2] were 41.1% and 38.3% (active), respectively.

Consider `O=C1C(=O)N(Cc2ccc(F)cc2F)c2ccccc21`, for which the % ACh max response in assay [1] was 44.8%; in assay [2], 40.4% (active).

As to `O=C1C(=O)N(Cc2ccc(F)cc2F)c2ccc(OC(F)(F)F)cc21`, the % ACh max response in assay [1] is 25.9%; in assay [2] it was 61.9% (active).

Regarding `COc1cccc(CN2C(=O)C(=O)c3cc(C)ccc32)c1`, the % ACh max response in assay [1] is 14.5%; in assay [2], 29.6% (inactive).

For the molecule `COc1ccc(CN2C(=O)C(=O)c3cc(OC(F)(F)F)ccc32)cc1`, the % ACh max response is 12.7% in assay [1] and 60.7% (active) in assay [2].

As to `O=C1C(=O)N(Cc2c(F)cccc2F)c2c(Cl)ccc(Cl)c21`, the % ACh max response in assay [1] was 16.4%; in assay [2], 12.2% (inactive).

`O=C1C(=O)N(Cc2ccc(Br)cc2)c2c(F)cccc21`: the % ACh max response in assay [1] is 62.7%; in assay [2], 51.7% (active).

Turning to `O=C1C(=O)N(Cc2ccccc2Cl)c2ccc(F)cc21`, the % ACh max response is 41.4% in assay [1] and 39.9% (active) in assay [2].

Consider `Cc1ccc2c(c1)C(=O)C(=O)N2Cc1ccc(Br)cc1`, for which the % ACh max response was 19% in assay [1] and 24.1% (inactive) in assay [2].

As for `O=C1C(=O)N(Cc2ccccc2Cl)c2c(F)cccc21`, the % ACh max response in assay [1] was 18.5%; in assay [2] it was 20.3% (inactive).

Take `O=C1C(=O)N(Cc2c(F)cccc2F)c2ccc(F)cc21`: the results for the % ACh max response in assay [1] and in assay [2] were 27.6% and 31.1% (inactive), respectively.

As to `COc1ccc(CN2C(=O)C(=O)c3ccccc32)cc1`, the % ACh max response was 43.6% in assay [1] and 29.2% (active) in assay [2].

Turning to `Cc1ccccc1CN1C(=O)C(=O)c2cc(Cl)ccc21`, the results for the % ACh max response in assay [1] and in assay [2] were 27.6% and 47.3% (active), respectively.

On to `COc1cccc(CN2C(=O)C(=O)c3cc(Cl)ccc32)c1`, for which the % ACh max response in assay [1] was 16.9%; in assay [2], 27.9% (inactive).

On to `O=C1C(=O)N(Cc2ccccc2F)c2ccccc21`, for which the % ACh max response in assay [1] was 38.9%; in assay [2], 24.5% (active).
